Among all 310,000 compounds or so, about 14,000 (4.5%) showed an effect of 50% or more. The effect is printed as a negative number. Many of the other results were omitted from the sample, so strong results are more common in it than they were.
The compounds below were run against human ether-à-go-go-related gene (hERG) potassium channel (human, UniProt Q12809) (assay: primary screen, population patch clamp on CHO cells stably expressing hERG; higher = less effect of the substance).
Chain of human ether-à-go-go-related gene (hERG) potassium channel (Q12809 whole entry, looked up): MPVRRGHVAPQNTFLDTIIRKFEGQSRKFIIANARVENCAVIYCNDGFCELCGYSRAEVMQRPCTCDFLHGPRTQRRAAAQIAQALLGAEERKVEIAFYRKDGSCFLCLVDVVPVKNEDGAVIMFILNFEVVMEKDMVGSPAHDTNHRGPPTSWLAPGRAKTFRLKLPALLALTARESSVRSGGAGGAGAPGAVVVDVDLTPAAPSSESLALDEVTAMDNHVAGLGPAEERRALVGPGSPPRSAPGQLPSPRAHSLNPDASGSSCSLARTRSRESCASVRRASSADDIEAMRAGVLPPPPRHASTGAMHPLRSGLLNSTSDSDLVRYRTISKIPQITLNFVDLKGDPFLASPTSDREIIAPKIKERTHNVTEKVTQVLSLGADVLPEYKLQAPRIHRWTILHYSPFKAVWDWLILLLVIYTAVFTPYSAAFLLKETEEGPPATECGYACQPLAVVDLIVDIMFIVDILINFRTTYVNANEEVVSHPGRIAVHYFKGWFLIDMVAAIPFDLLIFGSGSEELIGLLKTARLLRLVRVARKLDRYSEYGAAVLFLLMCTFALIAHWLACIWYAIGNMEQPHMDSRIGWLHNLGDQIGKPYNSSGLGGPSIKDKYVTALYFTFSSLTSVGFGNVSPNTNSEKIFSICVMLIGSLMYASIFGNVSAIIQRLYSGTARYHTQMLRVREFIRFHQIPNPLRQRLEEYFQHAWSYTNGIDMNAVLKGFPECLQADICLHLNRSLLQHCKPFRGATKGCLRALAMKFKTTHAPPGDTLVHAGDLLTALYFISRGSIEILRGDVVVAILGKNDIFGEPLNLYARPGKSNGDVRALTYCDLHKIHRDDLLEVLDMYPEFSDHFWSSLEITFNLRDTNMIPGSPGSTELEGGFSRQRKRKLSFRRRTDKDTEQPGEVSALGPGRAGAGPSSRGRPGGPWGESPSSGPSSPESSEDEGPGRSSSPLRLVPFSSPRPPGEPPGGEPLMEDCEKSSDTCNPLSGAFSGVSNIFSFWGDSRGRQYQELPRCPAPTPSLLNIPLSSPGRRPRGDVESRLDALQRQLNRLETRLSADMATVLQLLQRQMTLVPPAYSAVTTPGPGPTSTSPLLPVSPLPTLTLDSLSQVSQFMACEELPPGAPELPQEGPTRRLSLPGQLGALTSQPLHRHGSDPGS
`Cc1cc(/C=C(/C#N)C(=O)O)c(C)n1-c1cccc2ccccc12` was tested, and the “hERG current change (%, negative = inhibition) at 10uM” value was 20.1%.
In the case of `N#Cc1ccc(C(=O)N2CCN(S(=O)(=O)c3ccc(Br)s3)CC2)cc1`, the “hERG current change (%, negative = inhibition) at 10uM” value was -63.5%.
In the case of `COc1cc(/C=N/NC(=S)NCCc2ccccc2)cc(OC)c1OC`, the “hERG current change (%, negative = inhibition) at 10uM” value was 8.26%.
With `CCCCc1cc(=O)oc2cc(OCC(=O)NC3CCN(Cc4ccccc4)CC3)ccc12` the “hERG current change (%, negative = inhibition) at 10uM” value was -61.1%.
In the case of `COc1ccc(-c2[nH]ncc2CN2CCCN(C(=O)c3ccco3)CC2)cc1F`, the “hERG current change (%, negative = inhibition) at 10uM” value was -55.2%.
In the case of `CC(=O)Nc1ccc(NC(=O)c2cccc(S(=O)(=O)N(C)C3CCCCC3)c2)cc1`, the “hERG current change (%, negative = inhibition) at 10uM” value was 6.97%.
For `CN(C)S(=O)(=O)c1ccc(F)c(C(=O)Nc2ccccc2C(=O)NC2CC2)c1`, the “hERG current change (%, negative = inhibition) at 10uM” value was -38.7%.
In the case of `CCNS(=O)(=O)c1ccc(CCC(=O)NCc2ccccn2)cc1`, the “hERG current change (%, negative = inhibition) at 10uM” value was 13.5%.
`Cc1nn(C(=O)CN2C(=O)c3ccccc3C2=O)c(C)c1Br` was tested, and the “hERG current change (%, negative = inhibition) at 10uM” value was 5.28%.
With `Cc1cc(N2CCOCC2)nc2ccc(NC(=S)NCCC(C)C)cc12` the “hERG current change (%, negative = inhibition) at 10uM” value was -64.1%.
In the case of `CC1Cc2ccccc2N1C(=S)NC(=O)C1(C)CC1(Cl)Cl` (stereo not drawn), the “hERG current change (%, negative = inhibition) at 10uM” value was 30.1%.
In the case of `Cc1cc2oc(=O)cc(CN3CCN(S(=O)(=O)/C=C/c4ccccc4)CC3)c2cc1C`, the “hERG current change (%, negative = inhibition) at 10uM” value was 1.24%.
`COc1ccc(OC)c(NC(=O)COC(=O)c2ccc(OC)c(S(=O)(=O)N3CCCC3)c2)c1` was tested, and the “hERG current change (%, negative = inhibition) at 10uM” value was 16.9%.
With `COc1ccc(N2CCN(C3CCCN(Cc4cccc(OC)c4)C3)CC2)cc1` (stereo not drawn) the “hERG current change (%, negative = inhibition) at 10uM” value was -64.4%.
With `CCn1c(SCC(=O)N/N=C/C=C/c2ccccc2[N+](=O)[O-])nnc1-c1ccccc1` the “hERG current change (%, negative = inhibition) at 10uM” value was -36.6%.
`O=C(N1CCCC1)N1CCN(S(=O)(=O)c2ccccc2)CC1` was tested, and the “hERG current change (%, negative = inhibition) at 10uM” value was 7.18%.
With `COCCNC(=O)CCC1CCN(C/C=C/c2ccccc2OC)CC1` the “hERG current change (%, negative = inhibition) at 10uM” value was -3.87%.
With `CCc1noc(C)c1C(=O)Nc1cccc(S(=O)(=O)N(C)c2ccccc2)c1` the “hERG current change (%, negative = inhibition) at 10uM” value was -22.1%.
With `COc1ccc(N2CCN(C3CCCN(Cc4ccccc4OCCO)C3)CC2)cc1` (stereo not drawn) the “hERG current change (%, negative = inhibition) at 10uM” value was -24.1%.
With `Cc1ccc(C)c(S(=O)(=O)Nc2ccc(C(N)=O)cc2)c1` the “hERG current change (%, negative = inhibition) at 10uM” value was 14.9%.
With `CN(C)S(=O)(=O)N1CCN(CC(=O)Nc2ccc(Br)cc2)CC1` the “hERG current change (%, negative = inhibition) at 10uM” value was -49.4%.
For `CCc1cc(C(=O)N2CCCC(CNC(=O)c3ccc(-c4ccccc4)cc3)C2)no1` (stereo not drawn), the “hERG current change (%, negative = inhibition) at 10uM” value was -58.1%.
With `Cc1ccc2c(c1)nnn2C1CCN(C(=O)C23CC4CC(CC(C4)C2)C3)CC1` the “hERG current change (%, negative = inhibition) at 10uM” value was 1.11%.
`O=C(c1ccccc1Cl)c1c(O)c2ccccc2oc1=O` was tested, and the “hERG current change (%, negative = inhibition) at 10uM” value was -3.19%.
`CC(=O)Nc1ccc(NC(=O)CSc2nnc(C)n2-c2ccccc2)cc1` was tested, and the “hERG current change (%, negative = inhibition) at 10uM” value was 26.1%.
For `CCN(CC(=O)Nc1ccccc1Br)Cc1nc2ccccc2c(=O)[nH]1`, the “hERG current change (%, negative = inhibition) at 10uM” value was -22.3%.
In the case of `Cc1oc(-c2ccc(Cl)cc2)nc1CN1CCC(C(=O)NCCCN2CCCC(C)C2)CC1` (stereo not drawn), the “hERG current change (%, negative = inhibition) at 10uM” value was -16.5%.
For `CCOc1ccc(CCNC(=O)c2ccc(S(=O)(=O)N3CCCC3)cc2)cc1OCC`, the “hERG current change (%, negative = inhibition) at 10uM” value was -8.47%.
With `COc1ccc(OC)c(/C=C2\S/C(=N/NC(=O)c3ccc4ccccc4c3)NC2=O)c1` the “hERG current change (%, negative = inhibition) at 10uM” value was 16.5%.
`CC(C)(C)OC(=O)N[C@@H](CCCCNC(=O)OCc1ccccc1)c1nnc([C@H](CCCCNC(=O)OCc2ccccc2)NC(=O)OC(C)(C)C)o1` was tested, and the “hERG current change (%, negative = inhibition) at 10uM” value was -22.6%.
With `CCN1CCN(c2oc(COc3ccc(Cl)cc3)nc2C#N)CC1` the “hERG current change (%, negative = inhibition) at 10uM” value was -77%.
`O=C(CSC1=Nc2ccccc2C2=NC(CC(=O)NCc3ccco3)C(=O)N12)NCc1ccco1` (stereo not drawn) was tested, and the “hERG current change (%, negative = inhibition) at 10uM” value was 7.61%.
With `COc1cc(OC)c(NS(=O)(=O)c2cn(C)cn2)cc1Cl` the “hERG current change (%, negative = inhibition) at 10uM” value was 5.67%.
In the case of `CCc1noc(C)c1C(=O)N1CCN(S(=O)(=O)c2cc(C)ccc2C)CC1`, the “hERG current change (%, negative = inhibition) at 10uM” value was -1.66%.
With `Cc1cc(C(=O)CN2C(=O)C(=O)N(C)C2=O)c(C)n1-c1cccc(S(=O)(=O)N2CCOCC2)c1` the “hERG current change (%, negative = inhibition) at 10uM” value was -63.4%.
For `CN(C)CCCNc1nc(-c2ccccc2)nc2ccccc12.Cl`, the “hERG current change (%, negative = inhibition) at 10uM” value was -13.5%.
With `Cc1ccc(C)c(OCCCNC2CCCC2)c1C.O=C(O)C(=O)O` the “hERG current change (%, negative = inhibition) at 10uM” value was -10.3%.
`c1ccc(-c2nn3c(Cn4nnc5ccccc54)nnc3s2)nc1` was tested, and the “hERG current change (%, negative = inhibition) at 10uM” value was -14.4%.
With `O=C(c1ccccc1Cc1ccccc1)N1CCN(S(=O)(=O)c2ccccc2)CC1` the “hERG current change (%, negative = inhibition) at 10uM” value was -6.88%.
In the case of `CC(C)CCN1CCN(Cc2cnc(-c3ccccc3)s2)CC1CCO` (stereo not drawn), the “hERG current change (%, negative = inhibition) at 10uM” value was -56.6%.
With `O=C(Nc1cccc(F)c1)c1cc(-c2ccco2)nc2ccccc12` the “hERG current change (%, negative = inhibition) at 10uM” value was 9.26%.
`O=C(COC(=O)c1cccc(Br)c1)Nc1cccc2c1C(=O)c1ccccc1C2=O` was tested, and the “hERG current change (%, negative = inhibition) at 10uM” value was 4.56%.

From article PMC4336329 (PLoS ONE, 2015)
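Also: peak tail current of the secondary pulse compared with the same well before compound.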
